These results are taken from PubChem BioAssay (EPA / NIEHS).

By AC50 is commonly meant the concentration at which the activity in the assay is half-maximal.

Read-out in test [1]: Intercellular Adhesion Molecule 1 (ICAM1), ICAM1 (gene 3383)
Kind of test: BSK_3C_ICAM1: BioMAP Diversity Plus: 3C Assay for Intercellular Adhesion Molecule 1 (ICAM1) Biomarker Activity (AID 2283003; active = hit-call score of the fitted dose curve at least 0.9, where 1 is the maximum; inactive = score below 0.9). The note with it: primary human endothelial cells (HUVEC); actives raise or lower the signal. The procedure, abridged: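 Using DMSO as baseline, bidirectional curve fitting was applied to ICAM-1 ELISA signals from HUVEC in the 3C system, measured 24 h after compound addition.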

Test [2] is described as follows: BSK_3C_Proliferation: Cell Proliferation Assessment in the BioMAP Diversity Plus: 3C Assay (AID 2283006; active = hit-call score of the fitted dose curve at least 0.9, where 1 is the maximum; inactive = score below 0.9). The note with it: primary human endothelial cells (HUVEC). The procedure, abridged: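 Measured here: sulforhodamine B (0.1%) staining of TCA-fixed sub-confluent umbilical vein endothelial cultures 48 h post-dosing, absorbance 560 nm. DMSO served as negative control and baseline; both signal gain and loss were modelled.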

Test [3] deals with Peroxisome proliferator-activated receptor gamma (Homo sapiens) (UniProt P37231). Put plainly: ATG_PPARg_TRANS: Attagene TRANS-FACTORIAL HepG2 Assay for human Peroxisome Proliferator-activated Receptor-gamma (PPARg) (AID 2283007). The method, boiled down:
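HepG2 cells transiently transfected with multiplexed GAL4-UAS reporter units and exogenous chimeric NR-Gal4 proteins; reporter mRNA quantified after 24 h compound exposure by RT-PCR, fluorescent labelling, HpaI digestion and capillary electrophoresis; gain-of-signal fitted versus DMSO baseline.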

Test [4] addresses Nuclear receptor subfamily 1 group I member 2 (Homo sapiens) (UniProt O75469). Kind of test: ATG_PXR_TRANS: Attagene TRANS-FACTORIAL HepG2 Assay for human Pregnane X Receptor (PXR) (AID 2283008). The method, boiled down: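 HepG2 transfected (FuGene 6) with GAL4-UAS reporter units + PXR-Gal4 chimera; dosed 24 h. Total RNA → oligo(dT) RT → PCR → 6-FAM primer extension → HpaI cut → CE. Gain-of-signal vs DMSO.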

Test [5] addresses Retinoic acid receptor RXR-alpha (Homo sapiens) (UniProt P19793). Kind of test: ATG_RXRa_TRANS: Attagene TRANS-FACTORIAL HepG2 Assay for human Retinoid X Receptor alpha (RXRa) (AID 2283012). The method, boiled down: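 Chimeric NR-GAL4 trans-activation in HepG2, 24 h treatment; reporter transcripts quantified by fluorescence on capillary electrophoresis, analysed for upward change from DMSO.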

Test [6] addresses human Retinoid X Receptor beta (RXRb), RXRB (gene 6257) (UniProt P28702). Put plainly: ATG_RXRb_TRANS: Attagene TRANS-FACTORIAL HepG2 Assay for human Retinoid X Receptor beta (RXRb) (AID 2283013). The procedure, abridged:
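After a 24 h incubation with test chemical, transfected HepG2 cells carrying NR-Gal4 fusions and GAL4-UAS reporter transcription units yield RNA whose reporter cDNA is FAM-labelled, HpaI-cut and sized by capillary electrophoresis; increases over DMSO are scored.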

Read-out in test [7]: E-selectin (Homo sapiens) (UniProt P16581)
Put plainly: BSK_3C_Eselectin: BioMAP Diversity Plus: 3C Assay for Eselectin Biomarker Activity (AID 2283015; active = hit-call score of the fitted dose curve at least 0.9, where 1 is the maximum; inactive = score below 0.9;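 also: cell surface E-selectin protein quantified by ELISA 24 h after dosing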). The following applies: primary human endothelial cells (HUVEC); actives raise or lower the signal. The procedure, abridged:
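Endpoint derived by bidirectional fitting against DMSO vehicle; signal is ELISA-detected E-selectin from primary HUVEC at 24 h post-dosing, with parallel SRB staining (0.1% SRB, 560 nm) flagging cytotoxicity.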

Read-out in test [8]: Interleukin-1 alpha (IL1a), IL1A (gene 3552)
Put plainly: BSK_BE3C_IL1a: BioMAP Diversity Plus: BE3C Assay for Interleukin-1 alpha (IL1a) Biomarker Activity (AID 2283016; active = hit-call score of the fitted dose curve at least 0.9, where 1 is the maximum; inactive = score below 0.9). The note with it: primary human bronchial epithelial cells; actives raise or lower the signal. The procedure, abridged:
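Measured in human lung primary bronchial epithelial cells: IL-1a by ELISA at 24 h after dosing, with bidirectional fitting against DMSO.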

Read-out in test [9]: Monocyte Chemoattractant Protein-1 (MCP1), CCL2 (gene 6347)
Put plainly: BSK_3C_MCP1: BioMAP Diversity Plus: 3C Assay for Monocyte Chemoattractant Protein-1 (MCP1) Biomarker Activity (AID 2283017; active = hit-call score of the fitted dose curve at least 0.9, where 1 is the maximum; inactive = score below 0.9). The note with it: primary human endothelial cells (HUVEC); actives raise or lower the signal. The method, boiled down:
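Using human vascular primary endothelium, researchers measured MCP-1 by ELISA 24 h after treatment, with DMSO serving as negative control for bidirectional fitting.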

Read-out in test [10]: Monocyte Chemoattractant Protein-1 (MCP1), CCL2 (gene 6347)
Kind of test: BSK_4H_MCP1: BioMAP Diversity Plus: 4H Assay for Monocyte Chemoattractant Protein-1 (MCP1) Biomarker Activity (AID 2283018; active = hit-call score of the fitted dose curve at least 0.9, where 1 is the maximum; inactive = score below 0.9). The note with it: primary human endothelial cells (HUVEC); actives raise or lower the signal. The method, boiled down:
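Primary human umbilical vein endothelium is exposed to chemical for 24 h before MCP-1 is assayed by ELISA. Concentration-response fitted bidirectionally relative to DMSO.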

Read-out in test [11]: Human Leukocyte Antigen - DR isotype (HLADR), HLA-DRA (gene 3122)
Kind of test: BSK_3C_HLADR: BioMAP Diversity Plus: 3C Assay for Human Leukocyte Antigen - DR isotype (HLADR) Biomarker Activity (AID 2283019; active = hit-call score of the fitted dose curve at least 0.9, where 1 is the maximum; inactive = score below 0.9). The note with it: primary human endothelial cells (HUVEC); actives raise or lower the signal. The method, boiled down: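 Compound added to primary HUVEC cultures, 24 h incubation, then HLA-DR determined by ELISA; endpoint derived by bidirectional fitting relative to DMSO negative control.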

Read-out in test [12]: Interleukin-8 (IL8), CXCL8 (gene 3576)
Put plainly: BSK_3C_IL8: BioMAP Diversity Plus: 3C Assay for Interleukin-8 (IL8) Biomarker Activity (AID 2283020; active = hit-call score of the fitted dose curve at least 0.9, where 1 is the maximum; inactive = score below 0.9). The following applies: primary human endothelial cells (HUVEC); actives raise or lower the signal. The method, boiled down: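 Using DMSO-treated wells as the baseline, bidirectional curve fitting was applied to ELISA-measured IL-8 from human umbilical vein endothelial cultures sampled 24 h after compound addition.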

The target in test [13] is human Retinoic Acid Receptor beta (RARb), RARB (gene 5915) (UniProt P10826). Put plainly: ATG_RARb_TRANS: Attagene TRANS-FACTORIAL HepG2 Assay for human Retinoic Acid Receptor beta (AID 2283004). The method, boiled down:
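Fluorescent capillary-electrophoresis detection of GAL4-UAS reporter mRNA defines the endpoint, with induction over DMSO-treated wells scored as activity. Transiently transfected human hepatoma HepG2 cells expressing exogenous NR–Gal4 proteins are exposed to test chemicals for 24 h.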

Test [14] deals with Retinoic acid receptor alpha (Homo sapiens) (UniProt P10276). Put plainly: ATG_RARa_TRANS: Attagene TRANS-FACTORIAL HepG2 Assay for human Retinoic Acid Receptor alpha (RARa) (AID 2283005). The method, boiled down:
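HepG2 transiently transfected with multiplex GAL4-UAS reporter units including a human RARa–GAL4 chimera; 24 h compound exposure. Reporter mRNA quantified by RT-PCR, 6-FAM labeling and capillary electrophoresis; gain of signal versus DMSO.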

Test [15] concerns the target human Retinoic Acid Receptor gamma (RARg), RARG (gene 5916) (UniProt P13631). Kind of test: ATG_RARg_TRANS: Attagene TRANS-FACTORIAL HepG2 Assay for human Retinoic Acid Receptor gamma (RARg) (AID 2283009). The method, boiled down: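 Gain-of-signal relative to DMSO is reported from fluorescent capillary electrophoresis of RT-PCR reporter products. These came from HepG2 cells expressing transfected RARg-GAL4 chimeras with UAS reporters, harvested 24 h after dosing.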

Test [16] has as its target human RAR-related Orphan Receptor gamma (RORg), RORC (gene 6097) (UniProt P51449). Put plainly: ATG_RORg_TRANS: Attagene TRANS-FACTORIAL HepG2 Assay for human RAR-related Orphan Receptor gamma (RORg) (AID 2283011). The procedure, abridged:
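Chimeric RORg-Gal4 transactivation in transfected HepG2; 24 h exposure; RT-PCR/capillary electrophoresis readout of reporter mRNA, DMSO baseline.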

Test [17] addresses human Thyroid Receptor alpha (THRa1), THRA (gene 7067) (UniProt P10827). Kind of test: ATG_THRa1_TRANS: Attagene TRANS-FACTORIAL HepG2 Assay for human Thyroid Receptor alpha (THRa1) (AID 2283014). The procedure, abridged: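 Measured here is mRNA from a GAL4-UAS reporter in transfected HepG2 cells carrying a Gal4-fused receptor, 24 h post-dose. DMSO served as negative control and baseline.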

The target in test [18] is human RAR-related Orphan Receptor beta (RORb), RORB (gene 6096) (UniProt Q92753). Put plainly: ATG_RORb_TRANS: Attagene TRANS-FACTORIAL HepG2 Assay for human RAR-related Orphan Receptor beta (RORb) (AID 2283010). The method, boiled down: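 Multiplexed transcription-factor reporter assay: HepG2 cells transiently carrying NR-Gal4/GAL4-UAS constructs, 24 h treatment, mRNA quantified by RT-PCR plus capillary electrophoresis fluorescence; activity scored as induction over DMSO.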

Inconclusive results are not listed. Active and inactive are the calls of the source. The calls were made as follows, unless noted: active = hit-call score of the fitted dose curve at least 0.9, where 1 is the maximum; inconclusive = response in the unintended direction; inactive = score below 0.9.

human RAR-related Orphan Receptor gamma (RORg), RORC (gene 6097), sequence (P51449 whole entry, looked up, the tested form may be a part): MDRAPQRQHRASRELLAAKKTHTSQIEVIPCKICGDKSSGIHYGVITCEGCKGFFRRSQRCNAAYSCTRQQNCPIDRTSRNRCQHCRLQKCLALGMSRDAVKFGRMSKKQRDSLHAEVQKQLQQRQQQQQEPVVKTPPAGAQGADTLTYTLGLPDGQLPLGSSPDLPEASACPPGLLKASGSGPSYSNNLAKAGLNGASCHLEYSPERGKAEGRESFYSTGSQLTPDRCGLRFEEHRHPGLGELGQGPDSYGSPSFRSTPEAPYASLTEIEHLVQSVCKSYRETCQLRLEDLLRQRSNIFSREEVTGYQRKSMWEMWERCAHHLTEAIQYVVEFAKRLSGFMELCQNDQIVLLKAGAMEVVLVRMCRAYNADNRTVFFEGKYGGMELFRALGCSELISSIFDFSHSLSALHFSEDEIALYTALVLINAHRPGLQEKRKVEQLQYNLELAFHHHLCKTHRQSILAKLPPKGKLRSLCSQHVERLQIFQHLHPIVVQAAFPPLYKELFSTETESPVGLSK
Nuclear receptor subfamily 1 group I member 2 (Homo sapiens), sequence (O75469 whole entry, looked up, the tested form may be a part): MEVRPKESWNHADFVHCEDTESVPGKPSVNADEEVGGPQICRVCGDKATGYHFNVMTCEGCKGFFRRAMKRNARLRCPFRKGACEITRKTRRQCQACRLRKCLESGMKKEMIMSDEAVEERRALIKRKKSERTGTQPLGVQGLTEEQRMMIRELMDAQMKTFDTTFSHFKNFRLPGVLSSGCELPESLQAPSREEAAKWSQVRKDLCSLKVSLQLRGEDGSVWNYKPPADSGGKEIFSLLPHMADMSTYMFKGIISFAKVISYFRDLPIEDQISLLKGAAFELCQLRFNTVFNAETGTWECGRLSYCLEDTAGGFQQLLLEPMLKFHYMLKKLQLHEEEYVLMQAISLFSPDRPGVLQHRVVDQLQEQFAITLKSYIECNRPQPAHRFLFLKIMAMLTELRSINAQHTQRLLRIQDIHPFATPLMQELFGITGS
human Retinoid X Receptor beta (RXRb), RXRB (gene 6257), sequence (P28702 whole entry, looked up, the tested form may be a part): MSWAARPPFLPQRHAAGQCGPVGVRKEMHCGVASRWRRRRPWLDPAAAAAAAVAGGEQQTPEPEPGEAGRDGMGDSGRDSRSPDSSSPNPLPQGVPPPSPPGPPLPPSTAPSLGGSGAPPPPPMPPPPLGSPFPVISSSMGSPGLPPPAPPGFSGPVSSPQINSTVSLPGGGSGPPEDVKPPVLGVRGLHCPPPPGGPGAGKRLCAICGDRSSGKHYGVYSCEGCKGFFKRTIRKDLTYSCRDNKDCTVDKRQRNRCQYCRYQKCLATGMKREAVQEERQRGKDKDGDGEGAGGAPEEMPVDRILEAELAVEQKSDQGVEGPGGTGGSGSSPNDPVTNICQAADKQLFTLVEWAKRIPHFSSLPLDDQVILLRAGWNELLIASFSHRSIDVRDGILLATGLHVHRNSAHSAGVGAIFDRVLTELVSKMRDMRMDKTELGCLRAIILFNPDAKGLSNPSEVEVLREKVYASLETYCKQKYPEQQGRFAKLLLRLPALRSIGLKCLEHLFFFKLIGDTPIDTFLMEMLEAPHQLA
human RAR-related Orphan Receptor beta (RORb), RORB (gene 6096), sequence (Q92753 whole entry, looked up, the tested form may be a part): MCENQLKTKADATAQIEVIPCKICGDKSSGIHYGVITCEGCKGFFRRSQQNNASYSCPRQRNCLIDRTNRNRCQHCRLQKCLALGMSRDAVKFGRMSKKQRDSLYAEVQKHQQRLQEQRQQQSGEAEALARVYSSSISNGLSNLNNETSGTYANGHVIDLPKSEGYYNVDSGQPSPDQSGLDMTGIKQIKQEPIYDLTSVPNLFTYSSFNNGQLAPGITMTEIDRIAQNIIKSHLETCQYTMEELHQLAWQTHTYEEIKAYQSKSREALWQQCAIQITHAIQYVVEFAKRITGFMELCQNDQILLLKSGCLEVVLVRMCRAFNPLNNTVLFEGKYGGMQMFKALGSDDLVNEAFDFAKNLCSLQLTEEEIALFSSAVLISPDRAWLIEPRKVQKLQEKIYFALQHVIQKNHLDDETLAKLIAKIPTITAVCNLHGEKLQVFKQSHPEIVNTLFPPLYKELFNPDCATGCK
human Retinoic Acid Receptor gamma (RARg), RARG (gene 5916), sequence (P13631 whole entry, looked up, the tested form may be a part): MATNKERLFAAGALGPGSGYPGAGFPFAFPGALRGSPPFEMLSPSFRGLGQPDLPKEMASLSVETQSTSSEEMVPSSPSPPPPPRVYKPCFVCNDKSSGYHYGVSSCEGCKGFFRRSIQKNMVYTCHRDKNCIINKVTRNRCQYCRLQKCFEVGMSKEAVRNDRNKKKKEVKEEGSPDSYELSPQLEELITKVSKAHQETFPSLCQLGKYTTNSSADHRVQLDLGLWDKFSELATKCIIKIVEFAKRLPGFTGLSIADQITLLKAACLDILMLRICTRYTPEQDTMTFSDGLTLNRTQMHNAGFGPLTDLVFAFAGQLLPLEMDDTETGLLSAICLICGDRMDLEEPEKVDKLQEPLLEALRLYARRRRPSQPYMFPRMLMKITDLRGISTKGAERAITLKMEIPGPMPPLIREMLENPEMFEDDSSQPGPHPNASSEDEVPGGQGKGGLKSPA
human Retinoic Acid Receptor beta (RARb), RARB (gene 5915), sequence (P10826 whole entry, looked up, the tested form may be a part): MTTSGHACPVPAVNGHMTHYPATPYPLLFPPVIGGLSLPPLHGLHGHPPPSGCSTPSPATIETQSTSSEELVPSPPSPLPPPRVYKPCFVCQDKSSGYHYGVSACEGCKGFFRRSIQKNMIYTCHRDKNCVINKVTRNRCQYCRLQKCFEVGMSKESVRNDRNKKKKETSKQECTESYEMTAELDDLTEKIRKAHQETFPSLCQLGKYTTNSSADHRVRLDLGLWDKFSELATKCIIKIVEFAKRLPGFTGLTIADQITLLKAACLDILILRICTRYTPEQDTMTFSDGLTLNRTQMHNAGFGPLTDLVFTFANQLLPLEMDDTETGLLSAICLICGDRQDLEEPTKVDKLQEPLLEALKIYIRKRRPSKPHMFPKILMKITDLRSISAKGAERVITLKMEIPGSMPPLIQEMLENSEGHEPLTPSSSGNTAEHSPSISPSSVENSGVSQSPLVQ
Retinoic acid receptor RXR-alpha (Homo sapiens), sequence (P19793 whole entry, looked up, the tested form may be a part): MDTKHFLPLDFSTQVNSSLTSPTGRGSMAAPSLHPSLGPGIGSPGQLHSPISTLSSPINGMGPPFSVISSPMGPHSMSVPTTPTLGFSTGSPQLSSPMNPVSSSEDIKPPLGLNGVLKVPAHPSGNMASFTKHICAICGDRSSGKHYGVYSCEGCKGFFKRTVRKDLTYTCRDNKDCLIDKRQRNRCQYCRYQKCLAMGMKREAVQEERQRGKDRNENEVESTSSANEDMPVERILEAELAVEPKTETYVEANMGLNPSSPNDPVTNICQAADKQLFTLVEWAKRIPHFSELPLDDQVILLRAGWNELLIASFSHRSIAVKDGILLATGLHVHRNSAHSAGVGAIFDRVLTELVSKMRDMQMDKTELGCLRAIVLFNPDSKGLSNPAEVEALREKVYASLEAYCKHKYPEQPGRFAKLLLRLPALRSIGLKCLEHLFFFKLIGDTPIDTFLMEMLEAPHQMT
human Thyroid Receptor alpha (THRa1), THRA (gene 7067), sequence (P10827 whole entry, looked up, the tested form may be a part): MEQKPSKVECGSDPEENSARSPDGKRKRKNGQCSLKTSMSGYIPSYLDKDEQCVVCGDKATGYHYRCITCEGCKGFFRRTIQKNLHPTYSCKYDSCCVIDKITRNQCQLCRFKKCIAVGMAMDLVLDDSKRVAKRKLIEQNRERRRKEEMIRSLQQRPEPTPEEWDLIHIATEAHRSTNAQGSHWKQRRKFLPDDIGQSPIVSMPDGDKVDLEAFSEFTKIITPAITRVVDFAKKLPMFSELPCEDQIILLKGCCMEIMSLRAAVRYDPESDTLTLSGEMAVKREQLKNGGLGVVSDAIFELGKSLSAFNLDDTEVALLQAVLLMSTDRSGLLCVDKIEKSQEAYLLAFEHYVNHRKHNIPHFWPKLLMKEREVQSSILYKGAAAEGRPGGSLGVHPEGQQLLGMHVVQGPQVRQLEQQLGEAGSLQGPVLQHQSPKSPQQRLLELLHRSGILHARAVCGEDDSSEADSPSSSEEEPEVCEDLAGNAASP
Retinoic acid receptor alpha (Homo sapiens), sequence (P10276 whole entry, looked up, the tested form may be a part): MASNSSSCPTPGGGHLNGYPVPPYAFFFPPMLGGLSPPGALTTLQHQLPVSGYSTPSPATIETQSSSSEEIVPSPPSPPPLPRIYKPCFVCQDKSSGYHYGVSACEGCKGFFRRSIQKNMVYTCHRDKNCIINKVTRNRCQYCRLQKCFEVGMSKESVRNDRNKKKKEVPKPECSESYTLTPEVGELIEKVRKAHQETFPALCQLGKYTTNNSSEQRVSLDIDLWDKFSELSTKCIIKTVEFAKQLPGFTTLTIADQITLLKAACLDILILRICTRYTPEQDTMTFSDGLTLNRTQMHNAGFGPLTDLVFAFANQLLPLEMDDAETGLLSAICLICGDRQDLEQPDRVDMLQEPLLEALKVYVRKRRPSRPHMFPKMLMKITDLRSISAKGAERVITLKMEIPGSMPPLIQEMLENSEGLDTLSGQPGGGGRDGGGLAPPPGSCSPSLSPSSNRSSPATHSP
Peroxisome proliferator-activated receptor gamma (Homo sapiens), sequence (P37231 whole entry, looked up, the tested form may be a part): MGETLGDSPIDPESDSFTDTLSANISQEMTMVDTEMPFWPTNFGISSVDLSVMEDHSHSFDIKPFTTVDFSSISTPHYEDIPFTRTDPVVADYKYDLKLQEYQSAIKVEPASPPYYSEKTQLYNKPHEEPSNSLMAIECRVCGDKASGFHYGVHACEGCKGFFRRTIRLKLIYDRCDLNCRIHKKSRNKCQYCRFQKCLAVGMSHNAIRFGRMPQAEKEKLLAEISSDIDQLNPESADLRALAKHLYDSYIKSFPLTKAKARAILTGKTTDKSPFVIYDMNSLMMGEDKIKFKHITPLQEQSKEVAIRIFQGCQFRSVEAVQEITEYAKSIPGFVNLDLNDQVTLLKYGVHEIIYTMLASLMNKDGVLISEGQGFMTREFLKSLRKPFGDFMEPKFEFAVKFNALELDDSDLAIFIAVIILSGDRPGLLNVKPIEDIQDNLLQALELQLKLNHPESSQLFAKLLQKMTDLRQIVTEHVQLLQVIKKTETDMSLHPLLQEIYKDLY

As for `CC(=O)O[C@]1(C(C)=O)CC[C@H]2[C@@H]3C[C@H](C)C4=CC(=O)CC[C@]4(C)[C@H]3CC[C@@]21C`, the outcome in test [1], in test [2], in test [4], in [7], in [8] and in test [9] was inactive. Moreover, the outcome in [10] and in [12] was inactive. The AC50 in test [3] is 21.9 µM (active); in [5] it was 2.91 µM (active); in test [6], 2.34 µM (active); in [11], 10 µM (active).
With `COC(C)CCO` (stereo not drawn), the call in test [13], in [14], in test [3], in test [4], in test [15] and in test [16] was inactive. Further, the call in [17] was inactive. Moreover, the figures for the AC50 in [5] and in test [6] were 53.7 µM (active) and 4.07 µM (active), respectively.
With `CNCCO`, the call in test [3], in [4] and in [17] was inactive.
With `C=O`, the outcome in test [13], in test [14], in test [4], in [15], in test [5] and in [6] was inactive. For the same compound, in test [17], the result was inactive.
Consider `CCCCN`, for which the compound was classed as inactive in [3], in test [18], in test [5], in test [6] and in [17].
`Nc1cc(N)cc(C(=O)O)c1`: the call in test [16], in [5] and in test [17] was inactive.
Regarding `O=[N+]([O-])c1ccc(C=Cc2ccc([N+](=O)[O-])cc2S(=O)(=O)O)c(S(=O)(=O)O)c1`, the compound was classed as inactive in test [3], in test [18] and in test [17].
As to `O=c1[nH]c(=O)n([C@H]2CCCO2)cc1F`, the outcome in [3] and in [17] was inactive.
As for `CCOC(=S)SSC(=S)OCC`, the compound was called inactive in [3], in test [5] and in [6].
`Cc1ccc(C(=O)O)o1`: the compound was classed as inactive in [4], in [16], in test [6] and in test [17].
Take `NCCOCCO`: the compound was called inactive in [4], in test [18], in [16], in test [5] and in test [17].
For the compound `C=CC(C)(C)O`, the outcome in [3], in test [4], in test [5] and in test [6] was inactive.
For `CCCCC[Si](OCC)(OCC)OCC`, the outcome in test [14], in test [3], in [15], in [16] and in test [6] was inactive. The AC50 in test [4] is 7.48 µM (active).
Turning to `C=C(C)C(=O)NCCCN(C)C`, the compound was called inactive in test [4], in test [18], in [5] and in test [17].
Consider `CC(=O)C=CC1=C(C)CCCC1(C)C`, for which the figures for the AC50 in [3], in test [4] and in test [6] were 14.1 µM (active), 1.02 µM (active) and 43.9 µM (active), respectively.
Regarding `Cc1cccc(C)c1[N+](=O)[O-]`, the compound was called inactive in [13], in test [14], in [4], in test [15], in [18] and in test [16]. The result in test [5] and in [17] was inactive.
Regarding `CCCCCCOC(=O)CCCCC`, the outcome in test [13], in [14], in [3], in test [4], in test [15] and in [18] was inactive. Besides, the outcome in [5] was inactive.
